Among the data in the OligoGym collection are sensor-assay potency score (higher = more potent) values, retold here.
Further: reference of the scale not given here.

One assay addresses LRRC45. The assay is described as follows: pooled miR-30 sensor sort-seq; sequence = guide strand. To be noted: shRNA.
TAGACTCCCGCTCTGCAGCTTC had a sensor-assay potency score (higher = more potent) of -0.306.

Sequence TTCAGCTCAGCTGACATGCTGG came in with a sensor-assay potency score (higher = more potent) of -0.387.

TTATCAATAGTCTCCATCAAGT returned a sensor-assay potency score (higher = more potent) of -1.42.

ATGCTGGTCATCTCCTGCCTGG displayed a sensor-assay potency score (higher = more potent) of -1.52.

As for TTGGCAGCAGACAAGTCTCTGA, the sensor-assay potency score (higher = more potent) was -0.793.

The sequence TGACTGATCTGGTTGTTGCGGA yielded a sensor-assay potency score (higher = more potent) of 0.13.

The target of the next assay is LRRC8D. The assay is described as above. To be noted: shRNA.
As to TATAGATCAAGTCACTATCTTC, the sensor-assay potency score (higher = more potent) was -0.519.

On to TGATCTTCCACAACAAGCCCGC, for which the sensor-assay potency score (higher = more potent) was -0.444.

On to TAACATAACAACAGCTAGGTAA, for which the sensor-assay potency score (higher = more potent) is -0.029.

For TTATCCAGGATTGTCATGCTGG, the sensor-assay potency score (higher = more potent) was -0.286.

Sequence TTAACATAACAACAGCTAGGTA registered a sensor-assay potency score (higher = more potent) of -0.589.

As to TAGCTCACATCTAAGCATCTGA, the sensor-assay potency score (higher = more potent) was found to be 0.32.

Sequence TTGTAGCTCACATCTAAGCATC had a sensor-assay potency score (higher = more potent) of -1.4.

In turn, TTTTTGAGCAAATACACCCAGG gave a sensor-assay potency score (higher = more potent) of -0.941.

Take TTAAGTACAACTCTCGAAGGTT: the sensor-assay potency score (higher = more potent) is 0.166.

Take TTTGTAAACATTCAGTAGCGGC: the sensor-assay potency score (higher = more potent) is -0.948.

TAAGGTGCCGCAACTCTCGGAG had a sensor-assay potency score (higher = more potent) of 0.33.

In turn, TTATGAATGACTAACTTTGTAA returned a sensor-assay potency score (higher = more potent) of -0.367.

The next assay addresses LSG1. The description is as above. To be noted: shRNA.
TTGATTGTTGAACTCTTACCAA: the sensor-assay potency score (higher = more potent) is -0.2.

In the case of TAATATTAAGTTTTTCAGCTAC, the sensor-assay potency score (higher = more potent) is -0.362.

In the case of TTGTGTATCTGCCTCTTCTGTG, the sensor-assay potency score (higher = more potent) is -0.396.

With TTGTTGAACTCTTACCAACATT, the sensor-assay potency score (higher = more potent) is -1.39.

As for TTGCTTTGTCTATCATCTCTGT, the sensor-assay potency score (higher = more potent) is -0.0591.

TGATTGTTGAACTCTTACCAAC: the sensor-assay potency score (higher = more potent) was -1.62.

TTGTGTGCAACCAGGAGTCAGT: the sensor-assay potency score (higher = more potent) was -0.781.

As to TTTCGAGCATCTACTATCTGGA, the sensor-assay potency score (higher = more potent) is -0.305.

On to TGTGTCTCGTGAACCATCCCTT, for which the sensor-assay potency score (higher = more potent) was 0.477.

For the sequence TAGCTCCTTAAAGAGCTCCAGT, the sensor-assay potency score (higher = more potent) was -1.06.

Sequence TTCTGTTCCTCTTCTAGCCGGA came in with a sensor-assay potency score (higher = more potent) of 0.394.

Take TTGAACTCTTACCAACATTAGG: the sensor-assay potency score (higher = more potent) is -1.3.

The target of a further assay is LTA4H. Described as above. Particulars: shRNA.
Sequence TTTTTCTATTGTAAGGTCCTTT had a sensor-assay potency score (higher = more potent) of 0.0919.

In turn, TTGATTGAGAACATCAACCTTA registered a sensor-assay potency score (higher = more potent) of 0.904.

Sequence TTGGAGAGTGACTTGTCGCCTG yielded a sensor-assay potency score (higher = more potent) of 0.145.

In turn, TATATCTGTCAGATCAACCACA gave a sensor-assay potency score (higher = more potent) of 0.143.

Sequence TGTAACTTTGTCTTTCTCCAAG showed a sensor-assay potency score (higher = more potent) of -0.956.

Regarding TTTGACTTCTTGTCCATTGATC, the sensor-assay potency score (higher = more potent) is -0.618.

For TTTCACAGAAGGAGTGTCCTGA, the sensor-assay potency score (higher = more potent) was 0.561.

On to TTCATGTGCAATGACATTGGAG, for which the sensor-assay potency score (higher = more potent) is -0.277.

For the sequence TAAACTTCATTCTTCCTTGTTC, the sensor-assay potency score (higher = more potent) amounted to 0.185.

TTTGTATCCAAAACCAGGCTGC showed a sensor-assay potency score (higher = more potent) of 0.416.
